HT1080 IDH1KD tx = toxicity to HT-1080 IDH1 knockdown cells (counter line) | HT-1080 IDH1 knockdown viability, ATP luminescence, 48 h | Potency, µM (highest dose often 46.1 µM), most hits filed as cytotoxic | 360,000 tested, 2% active
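In this qHTS, HT-1080 cells depleted of IDH1 are exposed for 48 h at 37 °C to compound titrations. Toxicity is scored from CellTiter-Glo luminescence, with DMSO as full viability and medium alone as none.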
KB-V1 MDR tox = KB-V1 MDR subline cytotoxicity | KB-V1 MDR cells viability, CellTiter-Glo, 72 h | Potency, µM (highest dose often 46.1 µM), usual class: cytotoxic | 400,000 tested, 3.4% active | AID 1347076; further: nearly all actives have a fitted effect of over 60% in size
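KB-V1 MDR subline cells in DMEM (phenol-red free, 10% FBS) exposed to compounds in qHTS concentration series for 72 h at 37 degrees C. Viability read by CellTiter-Glo luminescence; concentration-effect curves fitted after normalization and correction.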
KB-3-1 tox = kills parental KB-3-1 adenocarcinoma cells | KB-3-1 viability, CellTiter-Glo ATP luminescence, 72 h | 400,000 tested, 1.4% active | Potency, µM (titrated, usually from 46.1 µM), most hits filed as cytotoxic; further: nearly all actives have a fitted effect of over 60% in size
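Multi-concentration cytotoxicity screen in KB-3-1 cells grown in DMEM lacking phenol red with 10% FBS. After 72 h at 37 °C with compound, ATP-dependent luminescence was recorded.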
TDP1 cell noCPT = qHTS for Inhibitors of human tyrosyl-DNA phosphodiesterase 1 (TDP1): qHTS in cells in absence of CPT; DT40 Tdp1-/- hTDP1 cells, no CPT, ATP luminescence, 48 h; Potency, µM (highest dose often 46.2 µM), hits mostly inhibitors; 420,000 tested, 15% active; AID 686978, 2013; further: nearly all actives have a fitted effect of over 55% in size
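Camptothecin absent (DMSO only). Human TDP1-complemented DT40 knockout cells, 400 cells/well, 37 °C for minimum 48 hr; ATP measured via CellTiter-Glo, 30 min dark incubation, luminescence.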
TDP1 cell CPT = growth inhibition of DT40 Tdp1-/-;hTDP1 cells with camptothecin (screen for TDP1 inhibitors); chicken DT40 Tdp1-/-;hTDP1 cells + 20 nM CPT, ATP luminescence, 48 h; Potency, µM (series often up to 46.2 µM), hits mostly inhibitors; 420,000 tested, 12% active; AID 686979; further: nearly all actives have a fitted effect of over 55% in size
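Cell growth measured by CellTiter-Glo luminescence after a minimum 48 h, 37 C compound exposure with 20 nM CPT in Tdp1-knockout DT40 cells stably expressing hTDP1, seeded 400/well; qHTS titration format.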
HT1080-NT tox = kills 2HG-producing HT-1080-NT fibrosarcoma cells | HT-1080-NT fibrosarcoma viability, CellTiter-Glo ATP luminescence, 48 h | Potency, µM (highest dose often 46.1 µM), hits mostly cytotoxic | 360,000 tested, 1.6% active | AID 686970;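 further: NT is the 2HG producing partner of a matched IDH1 knockdown line; nearly all actives have a fitted effect of over 55% in size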
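Toxicity toward the 2HG-producing NT line was scored as %Activity, normalised to DMSO and no-cell wells, from CellTiter-Glo luminescence after 48 hours' treatment.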
Hits are given with their value; n = inactive; u = inconclusive; x = no result given. In the library only some 19% were active in any assay of this set; here they are far more common. The call rests on the fitted dose curve; in most records, active means well fitted curve in the direction sought with a large enough effect; inconclusive means small, poorly fitted or top-dose-only effect, or another doubt; inactive means no such curve, though single readings can be large; an effect the other way counts as inactive or inconclusive.

SMILES	HT1080 IDH1KD tx	KB-V1 MDR tox	KB-3-1 tox	TDP1 cell noCPT	TDP1 cell CPT	HT1080-NT tox
CCc1ccccc1NC(=O)CC(c1ccc(OC)cc1)n1cccc1 (stereo not drawn)	n	7.3µM	n	u	u	n
CN(C)c1ccc(-c2nc3cnccn3c2Nc2ccc3c(c2)OCCO3)cc1	n	n	n	n	n	n
COc1ccccc1C(=O)N1[C@@H](C(C)C)COc2cc(Br)ccc2S1(=O)=O	n	u	n	16.4µM	u	n
CCCn1c(C)cc(C(=O)COc2ccc(-c3nnco3)cc2)c1C	n	u	u	7.31µM	4.61µM	n
CC1CC(OC(=O)C(O)c2ccccc2)CC(C)(C)C1 (stereo not drawn)	x	x	x	7.5µM	u	x
Cc1ccccc1OCC(=O)OCc1cc(=O)n2nc(C3CCCCC3)sc2n1	x	n	n	n	n	x
Cc1ccc(/C=C/c2onc(C)c2S(=O)(=O)N2CCC(C(=O)NCc3ccc(Cl)cc3)CC2)cc1	x	n	n	n	n	x
CCN(C(=O)COC(=O)CCOc1cc(C)ccc1C)c1c(N)n(Cc2ccccc2)c(=O)[nH]c1=O	n	n	n	u	18µM	n
Cc1cc(C)c(OCC(=O)Nc2cccc(-c3nc4ncccc4o3)c2)c(Br)c1	x	u	n	u	u	x
COc1cccc(-c2cc(C(=O)Nc3ccc([N+](=O)[O-])cn3)c3ccccc3n2)c1	n	n	n	12µM	u	n
O=C(c1ccc(CSc2nc3ccncc3n2Cc2ccccc2)cc1)N1CCCCCC1	x	n	n	16.4µM	9.2µM	x
CC1(C(=O)NS(=O)(=O)c2cccc(Cl)c2)CCN1C(=O)c1cccc2ccccc12 (stereo not drawn)	n	n	n	n	n	n
Cc1cc(C)cc(N2C(=O)CS(=O)(=O)C23C(=O)N(Cc2ccccc2)c2ccccc23)c1 (stereo not drawn)	x	u	n	n	n	x
CCCN1CNc2c(c(=O)[nH]c(=S)n2CCCc2ccccc2)C1	n	x	x	13µM	u	n
CCOc1ccc(Nc2c(S(=O)(=O)c3ccc(C)cc3)cnc3cc(OC)c(OC)cc23)cc1	x	u	n	12µM	u	x
CN1C(=O)Cc2cc(S(=O)(=O)NCc3ccccc3Cl)ccc21	x	n	n	u	u	x
COc1ccccc1CN1CCc2c([nH]c3ccccc23)C1	n	n	n	u	u	n
COc1ccc(CNC(=O)CS(=O)CC(=O)O)cc1OC (stereo not drawn)	n	n	n	n	n	n
C=CCn1c(SCCCc2ccccc2)nc2c1c(=O)[nH]c(=O)n2C	n	n	n	25.9µM	u	n
O=c1cc(CN2CCN(S(=O)(=O)c3cccc(Cl)c3)CC2)c2ccc(O)cc2o1	u	n	n	18.4µM	u	u
CC1(C)CC(Cc2ccc(C(=O)c3ccccc3)cc2)N(C(=O)OC(C)(C)C)N1 (stereo not drawn)	n	n	n	4.11µM	6.51µM	n
O=[N+]([O-])c1ccc(CN2CCC(Cc3ccccc3)CC2)cc1	n	n	n	u	u	n
O=C(COC(=O)c1ccccc1C(=O)c1ccccc1)NCCc1ccc(Cl)cc1Cl	u	n	n	21µM	u	u
COc1ccc(C)cc1-n1nnnc1SCc1cc(=O)n2cc(C)ccc2n1	n	7.3µM	u	7.3µM	8.2µM	n
CCCCn1c(N)c(N(CCOC)C(=O)COC(=O)C(C)(C)Oc2ccc(Cl)cc2)c(=O)[nH]c1=O	n	n	n	n	n	n
SMILES	HT1080 IDH1KD tx	KB-V1 MDR tox	KB-3-1 tox	TDP1 cell noCPT	TDP1 cell CPT	HT1080-NT tox
COc1ccc(NC(=O)c2ccco2)cc1NC(=O)COc1ccc(Cl)c(C)c1	x	n	n	u	u	x
Cc1cccc(C)c1-n1ncc(C(=O)N2CCN(c3ccccn3)CC2)c1C1CCN(C(=O)OC(C)(C)C)CC1	x	n	n	18µM	u	x
CCc1cc(CNC(=O)c2ccc(OC3CCN(CCc4ccccc4)CC3)cc2)on1	n	n	u	n	u	n
Cc1cc(C)c(CN2CCN(CCCn3cnc(C(=O)Nc4ccc(C)c(C)c4)n3)CC2)c(C)c1	u	n	n	15µM	u	u
CCOC(=O)C1(CCCc2ccccc2)CCN(Cc2cnc(C)s2)CC1	u	u	n	10µM	21µM	18µM
O=S(=O)(c1ccc(N2CCN(S(=O)(=O)c3ccc4c(c3)OCCO4)CC2)nc1)N1CCCC1	n	8.2µM	u	u	n	n
COc1cc(-c2cc(C(=O)NCc3ccco3)c3ccccc3n2)cc(OC)c1OC	n	u	n	2.6µM	u	n
CCOc1ccc(OCC)c(NC(=O)CN2CCN(c3cc(C)ccc3C)CC2)c1	u	u	n	23.1µM	20.6µM	u
Cc1cc(C)cc(NS(=O)(=O)c2ccc3[nH]c(=O)ccc3c2)c1	u	n	n	u	u	u
NC(=O)COc1c(-c2ccc(Br)o2)oc2ccccc2c1=O	n	n	n	u	n	n
CCN1C(=O)C(CC(=O)Nc2ccc(OC)cc2)N(CCc2ccccc2)C1=S (stereo not drawn)	u	21µM	u	n	n	u
Cc1cccc(C2CC(c3ccc(Cl)cc3)Nc3nc(N)nn32)c1 (stereo not drawn)	n	n	n	u	u	n
C[C@@H]1COC(=O)[C@@H](CC(=O)OC(C)(C)C)C/C=C\C[C@@H](CC(=O)NCCO)C(=O)N1	n	n	n	n	n	n
O=C(Nc1ccc(N2CCN(C(=O)c3ccco3)CC2)c(Cl)c1)c1c(F)c(F)c(F)c(F)c1F	n	n	u	18µM	15µM	n
CCCC(=O)Nc1ccccc1NC(=O)c1ccc(OC(C)=O)cc1	n	n	n	n	n	n
CN(Cc1ccccc1)c1ccc(C(=O)O)cc1[N+](=O)[O-]	n	n	n	n	n	n

Compound activity: PubChem, National Center for Advancing Translational Sciences (NCATS)
